Test results as given in PubChem BioAssay AID489028 (Sanford-Burnham Center for Chemical Genomics, 2010).
The campaign covered roughly 10,000 compounds. About 5,600 (56%) were called active. No stated cut-off is given here; in the data, active means inhibition above about 40%; inactive means the rest. The set was probably picked from earlier hits. Not all results are given here.

Molecular target: Protein Mdm4 (Homo sapiens) + E3 ubiquitin-protein ligase Mdm2 (Homo sapiens) (UniProt O15151+Q00987)
Assay: inhibition of human Mdm2/MdmX pairing – luminescence, single concentration, confirmation (AID 489028)
Conditions: Mdm2-MdmX binding, luminescent assay; at 8 µM; active compounds read high

Sequence of Protein Mdm4 (Homo sapiens) + E3 ubiquitin-protein ligase Mdm2 (Homo sapiens) (O15151 whole entry, looked up): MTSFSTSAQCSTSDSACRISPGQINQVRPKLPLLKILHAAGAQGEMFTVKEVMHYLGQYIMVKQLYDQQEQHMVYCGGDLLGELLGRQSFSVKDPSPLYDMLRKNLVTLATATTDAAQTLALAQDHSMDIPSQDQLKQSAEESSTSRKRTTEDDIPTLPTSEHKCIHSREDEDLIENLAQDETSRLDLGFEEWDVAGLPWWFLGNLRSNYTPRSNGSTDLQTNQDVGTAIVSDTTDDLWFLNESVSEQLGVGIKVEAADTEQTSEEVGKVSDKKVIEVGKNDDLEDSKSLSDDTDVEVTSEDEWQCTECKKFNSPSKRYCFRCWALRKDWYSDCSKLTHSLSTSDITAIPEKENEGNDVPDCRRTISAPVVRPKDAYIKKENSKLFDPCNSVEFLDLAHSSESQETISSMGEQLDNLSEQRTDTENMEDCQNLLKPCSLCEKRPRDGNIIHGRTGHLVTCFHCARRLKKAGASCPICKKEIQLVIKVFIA
Sequence of Protein Mdm4 (Homo sapiens) + E3 ubiquitin-protein ligase Mdm2 (Homo sapiens) (Q00987 whole entry, looked up): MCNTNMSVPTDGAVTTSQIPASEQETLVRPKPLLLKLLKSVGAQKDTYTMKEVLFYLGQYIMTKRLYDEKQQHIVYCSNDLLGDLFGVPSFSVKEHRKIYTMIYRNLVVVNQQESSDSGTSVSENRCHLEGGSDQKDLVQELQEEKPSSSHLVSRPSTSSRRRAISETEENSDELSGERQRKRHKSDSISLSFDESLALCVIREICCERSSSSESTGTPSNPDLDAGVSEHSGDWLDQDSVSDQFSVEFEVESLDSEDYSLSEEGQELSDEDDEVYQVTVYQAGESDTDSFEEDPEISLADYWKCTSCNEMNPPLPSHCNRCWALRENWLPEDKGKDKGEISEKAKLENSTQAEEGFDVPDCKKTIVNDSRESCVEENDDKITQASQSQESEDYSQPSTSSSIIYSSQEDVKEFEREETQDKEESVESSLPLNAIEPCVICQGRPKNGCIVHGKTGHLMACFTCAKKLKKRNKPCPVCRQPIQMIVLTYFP

Structure (SMILES) | inhibition
O=C(CSc1nc(Nc2ccccc2)nc(N2CCOCC2)n1)Nc1cc(Cl)ccc1O | 35% (inactive)
CCOC(=O)C1=C(NC(=S)NC(=O)c2ccccc2)c2ccccc2CC1(C)C | 28.8% (inactive)
O=C(CCCN1C(=O)/C(=C/c2cccs2)SC1=S)Nc1ccc(O)cc1 | 61.5% (active)
COc1ccc(OC)c(Nc2nc(-c3ccc(O)c(O)c3)cs2)c1 | 38.4% (inactive)
CCOc1cc(C(=O)N2CCc3cc(OC)c(OC)cc3C2)ccc1OC(F)F | 56.4% (active)
O=C(N/N=C\c1cc2c(cc1Cl)OCO2)c1ccc(Br)s1 | 57.1% (active)
FC(F)(F)c1ccc(CN2C[C@@H]3C(c4ccccc4)C4(c5ccccc5)CC3(C4)[C@H]2c2ccccc2)cc1 (some centres not stated) | 94.5% (active)
COc1ccc(C(CCN(Cc2ccc(OC)c(OC)c2)C(=O)CCl)c2ccccc2)cc1 (configuration not stated) | 73.3% (active)
CS(=O)(=O)c1ccc2nc(NC(=O)c3ccc(N4CCCC4=O)cc3)sc2c1 | 7.9% (inactive)
COc1cc(OC)c(OC)cc1/C=N/Nc1ncnc2c1[nH]c1ccc(C)cc12 | 27% (inactive)
CCOC(=O)c1c(NC(=O)c2ccc(S(=O)(=O)N(C)CC3CCCO3)cc2)sc2c1CC(C)(C)NC2(C)C (configuration not stated) | 47.1% (active)
Cc1c(/C=N\NC(=O)c2cc3ccccc3o2)c2ccccc2n1C | 54.4% (active)
C=C(C)COc1ccc(-c2n[nH]c(C)c2-c2ccccc2)c(O)c1 | 2.2% (inactive)
Cn1cc([N+](=O)[O-])c(C(=O)Nc2cnn(Cc3ccc(F)cc3)c2)n1 | 57.5% (active)
NC(N)=Nc1nc(-c2ccccc2)c2cc(Cl)ccc2n1 | 59.5% (active)
COC(=O)C1=CN(C)C=C(C(=O)OC)C1c1ccc(Cl)cc1Cl | 3.05% (inactive)

Structure (SMILES) | inhibition
Cc1c(C(=O)Nc2cccc(Cl)c2)cn2c(nc3ccccc32)c1C#N | 9.95% (inactive)
CCOc1ccccc1NC(=O)Cn1nnc(C(=O)NCc2cccs2)c1N | 52.7% (active)
Cc1cc(C)cc(NC(=O)Cn2cnc3c(nnn3Cc3ccc(F)cc3)c2=O)c1 | 27.3% (inactive)
O=C(CSc1nc2ccccc2c(=O)[nH]1)Nc1nc(-c2ccc(Br)cc2)cs1 | 47.8% (active)
CC[C@]1(O)CC2CN(CCc3c([nH]c4ccccc34)[C@@](C(=O)OC)(c3cc4c(cc3OC)N(C=O)[C@H]3[C@@](O)(C(=O)OC)[C@H](OC(C)=O)[C@]5(CC)C=CCN6CC[C@]43[C@@H]65)C2)C1 (some centres not stated) | 58.4% (active)
COc1ccc(C2CC(c3ccccc3)=NN2C(=O)c2ccc(Cl)c([N+](=O)[O-])c2)cc1 (configuration not stated) | 46.1% (active)
CN(C)c1ccc(-n2cccc2/C=C2/SC(=Nc3ccc(F)cc3)NC2=O)cc1 | 12.6% (inactive)
CCOC(=O)/C=C/C(=O)OCC(=O)NC(c1ccccc1)c1ccccc1 | 74.5% (active)
Cc1ccc(NC(=S)NC(NC(=O)Cc2cccc3ccccc23)C(Cl)(Cl)Cl)cc1 (configuration not stated) | 11.2% (inactive)
C=CC[C@H](CC(=O)N(CCO)Cc1ccccc1)C(=O)N[C@@H](COC(=O)[C@@H](CC=C)Cc1ccc(F)cc1)Cc1ccccc1 | 1.35% (inactive)
Cc1cccc(NC(=O)c2nc(S(=O)(=O)Cc3ccccc3)ncc2Cl)c1 | 95.2% (active)
O=C(/C=C/c1ccc(OCc2c(F)cccc2Cl)cc1)N1CCOCC1 | 66.7% (active)
O=C(Nc1nc2ccc([N+](=O)[O-])cc2s1)c1ccc(S(=O)(=O)N2CCCc3ccccc32)cc1 | 88.2% (active)
CCCn1nc(C(=O)Nc2ccc3nc(C)sc3c2)c2ccccc2c1=O | 24.9% (inactive)
COc1ccc2sc(-c3ccccc3OC)c(-c3ccc(OCCN4CCCC4)cc3)c2c1 | 5.35% (inactive)
Cc1ccc(-c2nn(C(C)(C)C)c3ncnc(N)c23)cc1 | 67% (active)
